Screening results (PubChem)
LRH-1 inv ag: suppresses constitutive activity of human LRH-1; O00482; HEK293T StAR-luciferase reporter, LRH-1 transfected, 24 h; inhibition, % at 3.6 µM; 0.13% of 360,000 active; AID 602396;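 active means inhibition above the mean inhibition of all tested compounds plus 3 SD, cut at about 73% in these data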;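 further: 0% = DMSO wells and 100% = reporter-only cells lacking LRH-1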
Target sequence (O00482 whole entry, looked up): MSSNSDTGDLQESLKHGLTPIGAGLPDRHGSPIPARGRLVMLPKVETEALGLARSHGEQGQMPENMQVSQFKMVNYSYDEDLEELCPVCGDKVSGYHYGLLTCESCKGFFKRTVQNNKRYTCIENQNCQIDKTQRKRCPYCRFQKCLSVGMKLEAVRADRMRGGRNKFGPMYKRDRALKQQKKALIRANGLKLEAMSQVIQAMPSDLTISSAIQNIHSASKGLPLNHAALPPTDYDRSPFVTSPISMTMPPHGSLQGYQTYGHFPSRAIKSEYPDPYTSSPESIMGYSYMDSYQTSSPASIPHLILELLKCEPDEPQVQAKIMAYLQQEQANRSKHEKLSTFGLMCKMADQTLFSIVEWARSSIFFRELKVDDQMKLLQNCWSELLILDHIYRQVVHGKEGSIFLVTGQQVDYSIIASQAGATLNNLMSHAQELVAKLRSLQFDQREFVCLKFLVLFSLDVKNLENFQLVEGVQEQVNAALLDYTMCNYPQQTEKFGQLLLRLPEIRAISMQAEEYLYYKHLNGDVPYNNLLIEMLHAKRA
NR2F2 inh: blocks human COUP-TFII nuclear receptor; 0.7% of 370,000 active; AID 686940; inhibition, % at 8.6 µM; HEK293T NGFI-A luciferase reporter, luminescence;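 active means inhibition above a per-plate cutoff, mean inhibition of test wells between control levels plus 3 SD, cut at about 38% in these data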;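 further: cells cotransfected with COUP-TFII expression vector driving the NGFI-A reporter; 0% = median of COUP-TF2 test wells and 100% = reporter-only cells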
Gli-Sufu block: blocks Gli-Sufu signaling in a luciferase reporter; Sufu-KO-LIGHT fibroblasts, Gli luciferase reporter luminescence; inhibition, % at 5 µM; AID 588413; 0.74% of 340,000 active;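 active means inhibition above about 55%, limit read from the data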;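 further: 0% = DMSO-treated cells and 100% = wells with medium but no cells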
SRC1 inh: human NCOA1 inhibition | Q15788 | HEK293 GAL4-SRC1 luciferase reporter, luminescence | inhibition, % at 3.6 µM | 0.12% of 360,000 active | AID 588354;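 active means inhibition above the campaign mean plus 3 SD, with each screening campaign given its own cutoff, cut at about 60% in these data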;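 further: 0% = DMSO treated cells and 100% = gossypol at 36 µM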
NCOA2 inhibitor: human SRC2 (NCOA2) inhibition. 0.17% of 370,000 active. inhibition, % at 9 µM. HEK293 GAL4-SRC2 luciferase reporter, luminescence. Q15596;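 active means inhibition above the mean inhibition of all tested compounds plus 3 SD, set per campaign, cut at about 52% in these data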;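 further: 0% = DMSO treated cells and 100% = cells given Gossypol at 36 µM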
NCOA3 inh: inhibitors of human steroid receptor coactivator 3 (SRC3). Q9Y6Q9. HEK293 GAL4-SRC3 luciferase reporter, luminescence. AID 588352. inhibition, % at 3.6 µM. 0.17% of 360,000 active;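 active means inhibition above a per-campaign cutoff, the mean of all compounds plus 3 SD, cut at about 60% in these data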;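 further: 0% = DMSO-treated cells and 100% = gossypol-treated cells at 36 µM; higher means less SRC3-driven luciferase light from the GAL4 reporter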
* marks the source's active call; other numbers are inactive results; nt = no result given. The list is not random: actives were taken first. Their share in the collection is about 1.2%.

SMILES | LRH-1 inv ag | NR2F2 inh | Gli-Sufu block | SRC1 inh | NCOA2 inhibitor | NCOA3 inh
COc1ccccc1N1CCN(Cc2ccc(O)c3ncccc23)CC1 | 13 | 20 | 76* | 1 | 14 | 25
O=S(=O)(NCc1cn2ccccc2n1)c1cccs1 | -48 | -9 | -10 | -24 | -5 | -29
Oc1ccccc1/C=N/Nc1nccnc1Cl | -111 | -57 | 57* | -16 | -14 | -34
N=c1c2c(-c3ccccc3)c(-c3ccccc3)n(Cc3ccccc3)c2ncn1CCCn1ccnc1 | 40 | 14 | 26 | 50 | -32 | 67*
Cc1cc([N+](=O)[O-])nn1Cc1ccc(C(=O)N/N=C/c2ccc(O)cc2O)cc1 | 67 | -3 | 0 | 56 | 17 | 77*
O=C(NCc1cccnc1)/C(=C\c1ccc(-c2ccc(Cl)c(Cl)c2)o1)S(=O)(=O)c1ccccc1 | 35 | 17 | 10 | 44 | 61* | 85*
Cc1ccc(C(C)C)c(OCc2ccc(C(=O)N/N=C/c3ccc(O)cc3O)cc2)c1 | 45 | 13 | 35 | 67* | 64* | 70*
CCC(C#Cc1ccccc1)NCc1ccc(OC)cc1OC (stereo not drawn) | nt | 5 | nt | nt | nt | nt
CCc1ccc(CN2CCC(Oc3ccc(C(=O)N4CCCC4)cc3)CC2)cc1 | -19 | 20 | 22 | 4 | 6 | 4
CCOC(=O)C1CCCN(C(=O)COC(=O)c2cc(=O)c3ccccc3o2)C1 (stereo not drawn) | 20 | -6 | 3 | -3 | -2 | 6
COc1ccc(NC(=O)/C(Cl)=C(/Cl)S(=O)Cc2ccccc2Cl)cn1 (stereo not drawn) | nt | nt | 72* | nt | nt | nt
CC(C)(C)c1ccc(C(=O)Nc2sc3c(c2C(=O)O)CCC3)cc1 | 84* | 29 | 4 | 67* | 68* | 77*
N=c1c2c(-c3ccccc3)c(-c3ccccc3)n(Cc3ccco3)c2ncn1CCO | 43 | -4 | 7 | 41 | -62 | 63*
O=C(CCCc1nc(-c2ccccc2)no1)NC1CCCC1 | 3 | -4 | 16 | -17 | 10 | 7
CCOc1ccc(C2CC(c3ccc(OC)cc3)n3ncnc3N2)cc1 (stereo not drawn) | -32 | -23 | -20 | -48 | -8 | -8
COc1ccc(C(=O)C(CN2CCOCC2)c2ccccc2)cc1 (stereo not drawn) | 19 | -20 | 14 | 33 | 55* | 50
N#CCS(=O)(=O)c1cccc[n+]1[O-] | nt | -21 | nt | nt | -15 | nt
CN(c1ccccc1)S(=O)(=O)c1cccc(C(=O)Nc2nccs2)c1 | -9 | 1 | -18 | 7 | -7 | 12
CCCCCOC(=O)c1[nH]c2c(c1C)C(=O)CC(c1ccco1)C2 (stereo not drawn) | 15 | nt | 69* | -5 | nt | 28
CN1/C(=C\C=[N+](C)c2ccccc2)C(C)(C)c2ccccc21 | 6 | 12 | 85* | 4 | 15 | 11
COCC(=O)N[C@H]1C[C@@H]2O[C@@H](CO)CC[C@@H]2O[C@@H]1CCc1ccc(-c2ccccc2)cc1 | nt | 1 | nt | nt | 12 | nt
COC(=O)C1=C(C)N(Cc2ccc(C(F)(F)F)cc2)C(=NCc2ccccc2C(F)(F)F)NC1c1ccc(F)cc1 (stereo not drawn) | nt | -20 | nt | nt | -11 | nt
CCN(CC)c1ccc(/C=N/NC(=O)c2cccc(S(=O)(=O)Nc3ccccc3OC)c2)c(O)c1 | 33 | -17 | 84* | 73* | 32 | 81*
COc1ccc(S[C@]2(C(=O)N3CCCC3)CC(=O)N(S(=O)(=O)c3ccc(F)cc3)[C@@H]2c2ccc(OC)cc2)cc1 | nt | 14 | nt | nt | -15 | nt
Nc1c(Cl)ncnc1N/N=C/c1ccc2ccccc2n1 | -12 | -36 | 66* | -52 | -54 | -59
SMILES | LRH-1 inv ag | NR2F2 inh | Gli-Sufu block | SRC1 inh | NCOA2 inhibitor | NCOA3 inh
Cc1cc(C)nc(-n2nc(C)cc2Nc2ccccc2)n1 | 75* | 28 | 2 | 6 | -6 | -9
COCCn1c(C)cc(C(=O)COc2ccc(C)nc2[N+](=O)[O-])c1C | 18 | 5 | 7 | 39 | 54* | 37
c1ccc(-c2nc(-c3ccccn3)no2)cc1 | -92 | -2 | 13 | -25 | 20 | -13
CC1(C)CC[C@]2(C(=O)n3ccnc3)CC[C@]3(C)[C@H](C(=O)C=C4[C@@]5(C)C=C(C#N)C(=O)C(C)(C)[C@@H]5CC[C@]43C)[C@@H]2C1 | 21 | 3 | 93* | 44 | -2 | 55
CCCCOc1ccc(C(=O)NC2CCCCN(Cc3ccc(Cl)cc3)C2=O)cc1 (stereo not drawn) | nt | 14 | nt | nt | 14 | nt
CC(NC(=O)CN(C)Cc1nc2ccccc2c(=O)[nH]1)c1ccccc1 (stereo not drawn) | 2 | 10 | 0 | -13 | -11 | 24
C[C@H]1CN(S(=O)(=O)C(C)(C)C)[C@@H](CCO)/C1=C\c1ccccc1 | nt | -3 | nt | nt | 1 | nt
CNc1ccc2ncc(-c3ccc(OC)c(OC)c3)n2n1 | 26 | -31 | nt | 78* | 59* | 49
CN(C)c1nc(-c2ccccc2)nc(-c2ccc(Cl)cc2)c1C#N | -5 | -8 | -77 | -9 | -11 | 8
